Test results as given in PubChem BioAssay AID1159580 (chemical genetic matrix, 2015).
Several values for one entry are separate records, joined by “and”; a condition that tells them apart may be missing. Identical values can stand only once. The whole screen tested about 5,500 compounds, of which about 2,000 (36%) were called active. Inconclusive results (about 18%) are left out. Rule as the data show it: active = normalized growth mostly below about 0.91 (no sharp cut-off); inconclusive = no clear call, values can overlap the other calls; inactive = mostly above about 0.92. This is one part of the list.

Experiment: chemical genetic growth profiling, strain panel (AID 1159580);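 also: tested at 20 µM; growth read once vehicle control cultures reached saturation at 30 °C; 1 = growth at the plate median or of vehicle wells; lower values mean less growth of the strain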
Conditions: S. cerevisiae deletion strains, growth OD

Measured: normalized growth

CC(=O)Nc1nnc(S(N)(=O)=O)s1
0.773 (active) and 0.995 (inactive): locus YJL095W, strain BCK1, stronger effect = lower value
active: locus YDL035C, strain GPR1, stronger effect = lower value 0.538 | locus YDL074C, strain BRE1, stronger effect = lower value 0.709 | locus YDL101C, strain DUN1, stronger effect = lower value 0.878 | locus YDL134C, strain PPH21, stronger effect = lower value 0.621 | locus YDL192W, strain arf1, stronger effect = lower value 0.915 | locus YDR162C, strain NBP2, stronger effect = lower value 0.126 | locus YDR318W, strain mcm21, stronger effect = lower value 0.917 | locus YEL061C, strain CIN8, stronger effect = lower value 0.728 | locus YER167W, strain BCK2, stronger effect = lower value 0.748 | locus YGL086W, strain mad1, stronger effect = lower value 0.864 | locus YGL248W, strain PDE1, stronger effect = lower value 0.585 | locus YGR078C, strain PAC10, stronger effect = lower value 0.477 | locus YGR135W, strain pre9, stronger effect = lower value 0.81 | locus YHR129C, strain ARP1, stronger effect = lower value 0.728 | locus YIL066C, strain RNR3, stronger effect = lower value 0.24 | locus YIL073C, strain SPO22, stronger effect = lower value 0.202 | locus YJL187C, strain SWE1 (second series), stronger effect = lower value 0.793 | locus YJR043C, strain POL32, stronger effect = lower value 0.398
inactive: locus YAL013W, strain DEP1, stronger effect = lower value 0.987 | locus YAL021C, strain ccr4, stronger effect = lower value 1 | locus YAL026C, strain drs2, stronger effect = lower value 1 | locus YAL030W, strain snc1, stronger effect = lower value 1.02 | locus YAL040C, strain CLN3, stronger effect = lower value 0.992 | locus YBL061C, strain skt5, stronger effect = lower value 1.01 | locus YBR009C, strain hhf1, stronger effect = lower value 0.991 | locus YBR021W, strain FUR4, stronger effect = lower value 0.944 | locus YBR023C, strain chs3, stronger effect = lower value 1.01 | locus YBR171W, strain sec66, stronger effect = lower value 1.02 | locus YBR229C, strain ROT2, stronger effect = lower value 0.95 | locus YBR231C, strain swc5, stronger effect = lower value 1.01 | locus YBR279W, strain paf1, stronger effect = lower value 1.01 | locus YCL011C, strain gbp2, stronger effect = lower value 1.02 | locus YCL016C, strain dcc1, stronger effect = lower value 1 | locus YCL029C, strain bik1, stronger effect = lower value 0.987 | locus YCL061C, strain MRC1 (second series), stronger effect = lower value 0.999 | locus YCL069W, strain vba3, stronger effect = lower value 1.02 | locus YCR088W, strain abp1, stronger effect = lower value 1.01 | locus YDL005C, strain med2, stronger effect = lower value 0.997 | locus YDL040C, strain nat1, stronger effect = lower value 1.01 | locus YDL185W, strain tfp1, stronger effect = lower value 0.998 | locus YDR001C, strain nth1, stronger effect = lower value 1.01 | locus YDR069C, strain doa4, stronger effect = lower value 1.01 | locus YDR101C, strain arx1, stronger effect = lower value 0.998 | locus YDR137W, strain rgp1, stronger effect = lower value 1 | locus YDR159W, strain sac3, stronger effect = lower value 0.99 | locus YDR195W, strain ref2 1.01 | locus YDR297W, strain sur2, stronger effect = lower value 1.01 | locus YDR334W, strain swr1, stronger effect = lower value 1.01 | locus YDR335W, strain msn5, stronger effect = lower value 1 | locus YDR388W, stronger effect = lower value 0.959 | locus YDR392W, strain spt3, stronger effect = lower value 1 | locus YDR502C, strain sam2, stronger effect = lower value 0.943 | locus YEL003W, strain gim4, stronger effect = lower value 1.01 | locus YEL037C, strain rad23, stronger effect = lower value 1.02 | locus YEL061C, strain CIN8 (second series), stronger effect = lower value 1.02 | locus YER002W, strain NOP16, stronger effect = lower value 1.03 | locus YER015W, strain faa2, stronger effect = lower value 0.997 | locus YER016W, strain bim1, stronger effect = lower value 0.99 | locus YER110C, stronger effect = lower value 1.01 | locus YER111C, strain swi4, stronger effect = lower value 1.01 | locus YER155C, strain BEM2 (second series), stronger effect = lower value 1.03 | locus YER155C, strain BEM2, stronger effect = lower value 1.01 | locus YFR010W, strain ubp6, stronger effect = lower value 1.03 | locus YGL078C, strain dbp3, stronger effect = lower value 1 | locus YGL167C, strain pmr1, stronger effect = lower value 1.01 | locus YGL173C, strain kem1, stronger effect = lower value 1.02 | locus YGL227W, strain vid30, stronger effect = lower value 1.01 | locus YGL240W, strain doc1, stronger effect = lower value 1.01 | locus YGL253W, strain hxk2, stronger effect = lower value 1.01 | locus YGR252W, strain gcn5, stronger effect = lower value 0.824 | locus YHR013C, strain ard1, stronger effect = lower value 1.02 | locus YHR027C, strain rpn1, stronger effect = lower value 0.999 | locus YHR079C, strain IRE1 (second series), stronger effect = lower value 0.996 | locus YHR079C, strain IRE1, stronger effect = lower value 0.969 | locus YHR094C, strain hxt1, stronger effect = lower value 0.985 | locus YHR142W, strain chs7, stronger effect = lower value 1.01 | locus YHR200W, strain rpn10, stronger effect = lower value 0.985 | locus YIL125W, strain kgd1, stronger effect = lower value 1.01 | locus YIR030C, strain dcg1, stronger effect = lower value 1.01 | locus YJL092W, strain hpr5, stronger effect = lower value 1.02 | locus YJL095W, strain BCK1 (second series), stronger effect = lower value 1.01 | locus YJL115W, strain asf1, stronger effect = lower value 1.02 | locus YJL129C, strain trk1, stronger effect = lower value 1.02 | locus YJL134W, strain LCB3, stronger effect = lower value 0.938 | locus YJL154C, strain vps35, stronger effect = lower value 1.02 | locus YJL164C, strain tpk1, stronger effect = lower value 1 | locus YJL166W, strain qcr8, stronger effect = lower value 1.01 | locus YJL168C, strain set2, stronger effect = lower value 0.979 | locus YJR066W, strain TOR1, stronger effect = lower value 0.97 | locus YJR075W, strain HOC1, stronger effect = lower value 1.01
0.707 (active) and 1 (inactive): locus YHR030C, strain SLT2, stronger effect = lower value
